The supplement of paper PMC6555819

Assays:
Assay in all cases: PBM binding z-score (relative to random genomic background probes); higher = stronger binding; sequences stand for … in GC…GCGATTGACAGCGTAGAATGAAGG
[1] = test system: RARb homodimer (NR concentration 270 nM)
Summary of the method: (§1)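 Binding buffer was PBS pH 7.4 with 2% milk, 0.02% Triton X-100, 1 mM DTT, 0.2 mg/mL BSA and 0.4 mg/ml salmon testes DNA. In it, ligand-free nuclear receptor dimers were incubated 1 h on custom Agilent 4×180K protein-binding microarrays carrying double-stranded probes. Antibodies against each partner (one per run) detected binding, and z-scores were calculated against random background probes after regression normalization of scanned fluorescence.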

[2] = test system: RARg:RXRa (NR concentration 270 nM, RXRa partner concentration 90 nM)
Summary of the method: as §1

[3] = test system: RARg homodimer (NR concentration 270 nM)
Summary of the method: as §1

[4] = test system: RXRa DBDmut IVT, anti-RXR (DBD mutation: RXRa K156A/R161A, NR concentration 90 nM)
Summary of the method: as §1

[5] = test system: RXRa homodimer (NR concentration 180 nM)
Summary of the method: as §1

[6] = test system: THRa:RXRa (NR concentration 90 nM, RXRa partner concentration 90 nM)
Summary of the method: as §1

[7] = test system: THRa homodimer (NR concentration 90 nM)
Summary of the method: as §1

[8] = test system: VDR:RXRa (NR concentration 270 nM, RXRa partner concentration 90 nM)
Summary of the method: as §1

[9] = test system: VDR homodimer (NR concentration 270 nM)
Summary of the method: as §1

| Sequence | PBM binding z-score [1] | PBM binding z-score [2] | PBM binding z-score [3] | PBM binding z-score [4] | PBM binding z-score [5] | PBM binding z-score [6] | PBM binding z-score [7] | PBM binding z-score [8] | PBM binding z-score [9] |
| --- | --- | --- | --- | --- | --- | --- | --- | --- | --- |
| TTATCAAGGTGAAGGTCGTTGATCCCTCTGTAGA | 1.82 | 1.55 | 1.33 | 0.598 | 1.89 | 2.68 | 1.3 | 1.55 | 1.23 |
| TCAAATAGGTAAAAGGTGAAAGTCGGTGTGGTAA | 2.05 | 1.86 | 1.07 | 2.15 | 3.26 | 1.77 | 0.3 | 1.79 | 0.497 |
| TCTTGTAGATCAACAGGGGGTTAAGAAAGATCGA | 1.32 | 1.91 | 0.92 | 1.89 | 1.93 | 1.86 | 0.559 | 2.13 | 0.493 |
| AGTCAAAGTCCAGGACGAGGTAACGTAAAGCACG | 0.381 | 0.451 | 0.688 | -0.0759 | 0.28 | 1.89 | 1.14 | -0.202 | -0.089 |
| CCGAGTAGGTTATGGCGCATTCAGGCAACGGTGA | 0.598 | 0.0806 | 0.1 | -0.0161 | 0.365 | 0.169 | 0.321 | -0.266 | -0.2 |
| GCTTATAGGTAATACAAGGTGAAAGTCCGATTGT | 1.05 | 0.63 | 0.649 | 0.59 | 0.772 | 4.28 | 1.16 | 0.401 | 0.227 |
| TGAATGAGGTTATAAGATCAGTGAACGTTGCAAA | 0.307 | 1.49 | 0.953 | 0.773 | 1.95 | 1.69 | 0.0121 | 1.14 | 0.482 |
| TCATATAGGAAAATGCTAGGTGAAAGTCCGATCT | 0.42 | 0.204 | 0.133 | 1.41 | 0.778 | 0.612 | 0.548 | 0.9 | 0.37 |
| GGAACGAGGGAATTCGAGTTGATAGCATGGCGAT | -0.928 | -0.376 | -0.201 | -0.589 | -0.105 | 0.1 | -1.07 | -0.217 | -0.525 |
| TCTTGTAGATCAAGGAGGTTAAGAAAGCCTGAGT | 0.594 | 0.234 | -0.0688 | 0.581 | 0.685 | 0.835 | -0.069 | 1.26 | 0.29 |
| TCATATAGGTAAAATGTGAAAGTCGGTGTGGTAA | -0.199 | 0.0549 | -0.0961 | 1.45 | 0.646 | -0.0922 | -0.336 | 0.774 | -0.00299 |
| GTACCAAGGTGACTAGGTCGTTGATGAGTAGGCG | 0.945 | 0.955 | 0.808 | -0.648 | 0.837 | 1.87 | 0.333 | 0.346 | 0.099 |
| TCTTTTAGATCAAGCAGGTTAAGAAAGCCTGAGT | 0.0271 | 0.216 | 0.212 | 1.19 | 0.49 | 0.401 | -0.436 | 0.762 | 0.0126 |
| ACTGGCAGGCCAAGTTTGGGTCACTCAAACAAAG | 2.35 | 2.51 | 1.97 | -0.557 | 0.925 | 2.56 | 1.14 | 0.456 | -0.0755 |
| TCTTGTAGAGCAAAGGTTAAGAAAGCCGAAGCCT | 1.17 | 1.43 | 0.586 | -0.181 | 2.6 | 1.06 | -1.14 | 0.679 | -0.734 |
| CCTCGGAGGACATAAGGTCAGAGCTGTCCGCTTT | 3.89 | 3.93 | 3.55 | 0.965 | 2.31 | 3.91 | 2.81 | 1.91 | 1.01 |
